TTR transcr act = activators of transthyretin transcription | SH-SY5Y TTR promoter Gaussia luciferase, luminescence; 100% = recombinant luciferase protein wells | activation, % at 16.7 µM | actives 1.3% (n = 92,000) | AID 1117267;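 active = activation above the mean of all tested compounds plus 3 SD, cut at about 9.5% in these data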;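 note: cells exposed to compounds for one day before reading; 0% = median of all test compound wells on the plate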
HuH7 TTR inh = decreases TTR transcription in HuH7 cells in activator counter-screen | HuH7 TTR promoter-Gaussia luciferase reporter, luminescence | shares compounds with TTR transcr act | actives 4% (n = 1,100) | inhibition, % at 16.7 µM;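 active = average inhibition above the solvent-only control wells' mean plus 3 SD, cut at about 15% in these data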;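 note: 0% = cells with DMSO only and 100% = cells with inhibitor control FD; inhibitors lower well luminescence so higher value means more inhibition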
TTR act confirm = human TTR transcription activation, confirmation | shares compounds with TTR transcr act | SHSY5Y TTR promoter Gaussia luciferase, luminescence; 100% = purified Lucia enzyme wells, no cells | activation, % at 16.7 µM | 1,100 tested, under 10 active | AID 1117280;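 active = mean activation above a set limit taken from the earlier primary screen, cut at about 11% in these data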;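 note: 0% = DMSO-treated cells and 100% = recombinant Lucia luciferase without cells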
An asterisk follows results filed as active. This excerpt belongs to a sample that is enriched for hits.

SMILES	TTR transcr act	others
O=C(CN1CCOCC1)NCCNS(=O)(=O)c1ccccc1	0.1
O=C(Nc1ccc(C(O)(C(F)(F)F)C(F)(F)F)cc1)c1ccc(F)cc1Cl	-2.4
COc1ccc(NC(=O)c2cc(-c3ccc(OC)c(OC)c3)on2)cc1OC	-0.3
C[C@H](CO)N1C[C@H](C)[C@H](CN(C)Cc2ccc(Oc3ccccc3)cc2)Oc2cc(Br)ccc2S1(=O)=O	13.3*	HuH7 TTR inh=-7.4;TTR act confirm=-1.0
Cc1cn([C@H]2C[C@H](O)[C@@H](CNC(=O)[C@H]3CCC(=O)N3)O2)c(=O)[nH]c1=O	1.6
CN(C)c1ccc([C@@H]2[C@@H]([N+](=O)[O-])[C@H]3C=Cc4ccccc4N3[C@H]2C(=O)c2ccc(Cl)cc2)cc1	-2.4
COC(=O)[C@@]12CCCCN1[C@H](c1ccc(SC3CCCCC3)cc1)[C@@H]1C(=O)N(C)C(=O)[C@@H]12	17.2*	HuH7 TTR inh=6.9;TTR act confirm=-1.2
C/C(=N/NC(=O)CNC(=O)CCc1ccccc1)c1ccc(Cl)c(Cl)c1	-2.4
CCC(c1nnnn1Cc1cccs1)N1CCN(C2CCCC2)CC1 (stereo not given)	-0.5
Cc1cc(C)n(CC(=O)c2ccccc2)c(=O)c1C#N	16.2*	HuH7 TTR inh=-7.3;TTR act confirm=-0.3
CN(C)CC#Cc1cncc(C(=O)NNC(=O)Nc2ccc(Cl)cc2)c1	10.1*	HuH7 TTR inh=-13.6;TTR act confirm=1.7
CC(C)Oc1ccc(S(=O)(=O)N2CCCCCC2)c2ccccc12	-1.2
COCCN1C(=O)CCC1(C)c1nnnn1Cc1ccccc1 (stereo not given)	1.0
COC(=O)C[C@H]1c2cc(C(F)(F)F)ccc2S(=O)(=O)N1C1CCCC1	0.9
Cc1cccc(N2CCN(S(=O)(=O)c3ccc4c(c3)CC(=O)N4C)CC2)c1C	14.0*	HuH7 TTR inh=-11.3;TTR act confirm=-0.7
O=C(Nc1ccc(-c2cnco2)cc1)c1ccccc1	14.2*	HuH7 TTR inh=-17.9;TTR act confirm=-0.2
O=C(CN[C@@H](Cc1c[nH]c2ccccc12)C(=O)NCCc1c[nH]c2ccccc12)NC1CCCCC1	-1.2
CC(C)CNC(=S)NC(=O)c1csc([N+](=O)[O-])c1	-2.1
CCOC(=O)c1cc(-c2ccccc2)n(CC(=O)O)c1C	10.7*	HuH7 TTR inh=-15.0;TTR act confirm=0.3
O=C(Nc1cccc(F)c1)OC1CC2CC1[C@H]1CCCCN1[C@H]2Cc1ccccc1 (stereo not given in full)	-1.4
S=C(Nc1ccc(Br)cc1)OCCN1CCCC12CCC(c1ccccc1)CC2 (stereo not given)	1.0
CC1(c2cccc(Br)c2)NC(=O)N(CC(=O)Nc2ccc(N3CCCCC3)cc2)C1=O (stereo not given)	-0.2
O=Cc1nc(Nc2cc(F)cc(F)c2)nc(NC2CCCC2)n1	-1.5
O=C(CN1C(=O)C2CC=CCC2C1=O)Nc1ccc(S(=O)(=O)Nc2nccs2)cc1 (stereo not given)	0.3
CCCCNC(=O)C1C(c2ccc(OC)cc2)=Nc2ccccc2N1C(=O)Cc1cc(OC)cc(OC)c1 (stereo not given)	0.3
SMILES	TTR transcr act	others
O=C(OCc1cn(Cc2ccc(F)cc2)nn1)N1CCOCC1	0.4
COC(=O)[C@]12C[C@H](CC(=O)N3CCN(C(=O)C4CC4)CC3)C(=O)N(CCC3=CCCCC3)C1=C[C@H](C1CCCC1)O[C@@H]2C	2.5
CC(C)CN1C(=O)C[C@]2(C(=O)N(C)c3ccc(NC(=O)c4cc(F)ccc4F)cc32)C1c1ccccc1 (stereo not given in full)	-1.6
CN(C)S(=O)(=O)n1cnc(C(CCO)c2ncn(S(=O)(=O)N(C)C)c2CCCO)c1 (stereo not given)	-1.9
O=C1CCCN2N=C(SCC(=O)Nc3nccs3)SC2=N1	-0.6
Cc1ccc(N2C(=O)C3CCCN3C2=S)cc1C (stereo not given)	20.3*	HuH7 TTR inh=-9.3;TTR act confirm=-0.4
Cn1c(SCc2nc3ccccc3s2)nnc1-c1cccs1	-4.2
CCn1cnc2c1c(=O)n(CC(=O)Nc1ccc3c(c1)OC(F)(F)O3)c(=O)n2Cc1ccccc1	-0.5
O=C(Nc1ccc2oc(-c3ccncc3)nc2c1)c1ccc2c(c1)OCCO2	-1.1
CC1CCc2sc3nc(NCc4ccco4)n4ncnc4c3c2C1 (stereo not given)	2.1
COc1ccc(C(=O)C2CCN(C(=O)c3ccco3)CC2)cc1	10.7*	HuH7 TTR inh=10.9;TTR act confirm=-1.1
O=C(NC(=S)Nc1ccc2ncccc2c1)c1ccccc1	-0.6
CCOc1cc2c(C)cc(=O)oc2cc1Cl	-0.3
Cn1cnnc1SCc1ccc(C(=O)NN)cc1	-0.9
Cn1nc(CC(=O)NC2CCCCCC2)c2ccccc2c1=O	1.4
COc1ccc2[nH]c(C)c(C(=O)CN3CCOCC3)c2c1	16.0*	HuH7 TTR inh=-9.7;TTR act confirm=-0.2
S=C(NCc1cccs1)Nc1cccc2ccccc12	0.7
COc1ccc(-c2cc(=O)c3c(C)cc(O)cc3o2)cc1	-2.2
C=CCN1C(=O)[C@H](CC(=O)NCCCC)[C@@]2(C(=O)OCC)CCCC=C12	-0.4
CC(NC(=O)C1CCCN(C(=O)N(C)C)C1)c1ccccc1 (stereo not given)	0.4
CCOc1ccc(N2C(=O)CC(NCCc3ccncc3)C2=O)cc1 (stereo not given)	0.2
O=C(NC1CCCCN(Cc2ccc(Cl)cc2)C1=O)C1C2CC3CC(C2)CC1C3 (stereo not given)	-1.2
Cc1cccn2cc(-c3ccc(S(=O)(=O)N4CCOCC4)cc3)nc12	0.0
O=C(Nc1ccc(-c2cnco2)cc1)c1ccc(Cl)cc1	3.8
Nc1ncnc2c1ncn2[C@@H]1O[C@H](C(=O)NS(=O)(=O)c2cccs2)[C@@H](O)[C@H]1O	0.1
SMILES	TTR transcr act	others
COC(=O)[C@]12C[C@H](CC(=O)NCc3ccc(OC)c(OC)c3)C(=O)N(CCC3=CCCCC3)C1=C[C@H](C1CCCC1)O[C@@H]2C	0.8
COc1ccc2[nH]cc(C(=O)CN3CCC(C)CC3)c2c1	0.0
CSc1nccn1C(=O)c1ccccc1[N+](=O)[O-]	-1.8
Cc1ccc(S(=O)(=O)NC(=O)Nc2nnc(C3CC3)s2)cc1	-0.7
O=C(COc1ncnc2cc([N+](=O)[O-])ccc12)NC(=O)NC1CCCCC1	0.2
C[C@H]1C2CC(OC(=O)Nc3cccc(C(F)(F)F)c3)C(C2)[C@H]2CCCCN21 (stereo not given in full)	-1.9
O=C(CN1CCC(NC(=O)Nc2ccccc2)CC1)Nc1ccc([N+](=O)[O-])cc1	-0.3
CC1(C)O[C@H]2CC(=O)OC[C@]23[C@H]2CC[C@@]4(C)[C@H](c5ccoc5)OC(=O)[C@H]5O[C@]54[C@]2(C)[C@@H](O)C[C@@H]13	-2.0
Cc1ccc(OCC(=O)NC(=S)Nc2ccc(Br)cn2)cc1	19.7*	HuH7 TTR inh=-9.6;TTR act confirm=-1.1
Fc1cccc(Cc2c(-c3ccco3)nc3c(Cl)cc(C(F)(F)F)cn23)c1	-0.4
CCOC(=O)Cn1c(=O)sc2ccccc21	17.3*	HuH7 TTR inh=-3.9;TTR act confirm=0.1
COc1ccc(/C=C/C(=O)NC2=NCCS2)c(OC)c1	-0.9
Cc1nc(C)c(-c2ccc(SCc3ccc(Cl)cc3)nn2)s1	-1.9

Source: PubChem BioAssay
